Binding signal data for 4 sequences are collected here from article PMC7862700, “An all-to-all approach to the identification of sequence-specific readers for epigenetic DNA modifications on cytosine”.

Test in all cases: DAPPL (digital affinity profiling via proximity ligation, sequencing); 10 mM Tris-HCl pH 7.5, 50 mM NaCl, 1 mM DTT, 4% glycerol, room temperature, 30 min; GST-TFs on glutathione beads, 16-mer random dsDNA library, 0.1% formaldehyde crosslink after washing; high values mean tight binding
Common to all, as to details: protein: recombinant; tags: N-terminal GST; dsDNA, one strand shown

In one test the target is SPI1 (Homo sapiens, UniProt P17947 1-270). Summed up: (§1)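 Binding signal is given per hexamer as its read frequency for a factor divided by its frequency in the tag-only sample. GST-fused human transcription factors were expressed in yeast, captured on glutathione beads, barcoded with DNA and pooled with that sample, then incubated with 200 nmole of a 16-mer random double-stranded DNA library in Tris/NaCl/DTT/glycerol buffer for 30 min at room temperature. The pools were then washed, crosslinked, proximity-ligated, amplified by PCR and sequenced on an Illumina NextSeq500.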

The next test addresses SPIB (Homo sapiens, UniProt Q01892 1-262). Summed up: as §1
A further test deals with T1, FEV (Homo sapiens, UniProt Q99581 1-238).
T1 sequence: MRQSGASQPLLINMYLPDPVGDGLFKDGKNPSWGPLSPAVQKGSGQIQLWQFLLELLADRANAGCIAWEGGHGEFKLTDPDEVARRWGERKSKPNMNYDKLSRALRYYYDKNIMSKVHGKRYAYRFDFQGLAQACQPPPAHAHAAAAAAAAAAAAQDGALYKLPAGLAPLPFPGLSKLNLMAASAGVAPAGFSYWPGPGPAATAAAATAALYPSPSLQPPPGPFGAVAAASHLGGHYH
Summed up:
as §1

The target in the next test is ELF4 (Homo sapiens, UniProt Q99607 1-663). Summed up:
as §1

The target in the next test is T2, ETV2 (Homo sapiens, UniProt O00321 1-342).
T2 sequence: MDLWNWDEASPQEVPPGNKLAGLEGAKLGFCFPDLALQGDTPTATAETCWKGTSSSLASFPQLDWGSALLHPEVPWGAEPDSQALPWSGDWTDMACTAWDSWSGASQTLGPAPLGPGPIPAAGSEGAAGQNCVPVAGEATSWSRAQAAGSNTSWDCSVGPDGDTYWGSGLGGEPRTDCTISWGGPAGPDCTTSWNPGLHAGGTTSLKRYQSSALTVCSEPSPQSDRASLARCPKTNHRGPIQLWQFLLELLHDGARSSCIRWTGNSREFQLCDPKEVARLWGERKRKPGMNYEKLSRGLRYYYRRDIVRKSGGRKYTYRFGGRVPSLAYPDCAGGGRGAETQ
Put shortly:
as §1

A further test concerns the target T3, ERF (Homo sapiens, UniProt P50548 1-548).
T3 sequence: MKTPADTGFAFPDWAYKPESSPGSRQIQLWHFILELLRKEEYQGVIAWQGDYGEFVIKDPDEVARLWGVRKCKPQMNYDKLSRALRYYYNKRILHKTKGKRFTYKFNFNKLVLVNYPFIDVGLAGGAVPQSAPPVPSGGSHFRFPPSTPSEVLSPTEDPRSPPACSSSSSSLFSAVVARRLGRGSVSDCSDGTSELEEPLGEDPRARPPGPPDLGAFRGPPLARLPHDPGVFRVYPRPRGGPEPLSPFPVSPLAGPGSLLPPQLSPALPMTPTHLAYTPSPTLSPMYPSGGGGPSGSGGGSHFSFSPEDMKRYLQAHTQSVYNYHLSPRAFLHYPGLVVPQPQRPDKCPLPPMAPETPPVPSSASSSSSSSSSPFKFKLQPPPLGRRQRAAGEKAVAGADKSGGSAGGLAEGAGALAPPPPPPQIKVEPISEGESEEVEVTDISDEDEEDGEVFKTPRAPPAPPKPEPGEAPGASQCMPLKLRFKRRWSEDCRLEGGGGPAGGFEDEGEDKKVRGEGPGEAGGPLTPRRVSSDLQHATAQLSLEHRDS
Put shortly:
as §1

For the next test, the target named is T4, ETS2 (Homo sapiens, UniProt P15036 1-469).
T4 sequence: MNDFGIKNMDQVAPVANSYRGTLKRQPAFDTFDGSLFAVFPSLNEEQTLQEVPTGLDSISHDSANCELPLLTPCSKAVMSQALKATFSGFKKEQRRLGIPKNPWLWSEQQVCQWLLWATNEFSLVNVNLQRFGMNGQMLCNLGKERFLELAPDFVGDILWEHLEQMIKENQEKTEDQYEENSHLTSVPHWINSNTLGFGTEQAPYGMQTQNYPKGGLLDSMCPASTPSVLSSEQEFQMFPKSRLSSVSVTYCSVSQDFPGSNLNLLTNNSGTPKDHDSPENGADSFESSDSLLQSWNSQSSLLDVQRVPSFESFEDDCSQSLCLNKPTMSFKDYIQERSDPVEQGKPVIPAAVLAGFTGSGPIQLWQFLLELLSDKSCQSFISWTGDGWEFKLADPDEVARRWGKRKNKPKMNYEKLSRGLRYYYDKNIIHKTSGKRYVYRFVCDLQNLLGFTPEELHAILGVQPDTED
Put shortly: as §1

For another test, the target named is T5, ELK4 (Homo sapiens, UniProt P28324-2 1-405).
T5 sequence: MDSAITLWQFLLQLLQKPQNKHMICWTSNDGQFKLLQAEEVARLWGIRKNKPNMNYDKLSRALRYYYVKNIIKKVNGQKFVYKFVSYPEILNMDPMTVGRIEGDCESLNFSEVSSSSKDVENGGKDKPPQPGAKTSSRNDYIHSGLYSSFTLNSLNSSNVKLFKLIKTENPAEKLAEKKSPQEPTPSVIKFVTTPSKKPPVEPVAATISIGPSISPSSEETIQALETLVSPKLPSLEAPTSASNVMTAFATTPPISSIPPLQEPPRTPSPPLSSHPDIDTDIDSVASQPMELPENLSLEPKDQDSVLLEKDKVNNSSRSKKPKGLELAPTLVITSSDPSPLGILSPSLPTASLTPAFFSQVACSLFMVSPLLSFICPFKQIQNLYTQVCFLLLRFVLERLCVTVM
Put shortly:
as §1

The target of a further test is T6, ELK1 (Homo sapiens, UniProt P19419 1-428).
T6 sequence: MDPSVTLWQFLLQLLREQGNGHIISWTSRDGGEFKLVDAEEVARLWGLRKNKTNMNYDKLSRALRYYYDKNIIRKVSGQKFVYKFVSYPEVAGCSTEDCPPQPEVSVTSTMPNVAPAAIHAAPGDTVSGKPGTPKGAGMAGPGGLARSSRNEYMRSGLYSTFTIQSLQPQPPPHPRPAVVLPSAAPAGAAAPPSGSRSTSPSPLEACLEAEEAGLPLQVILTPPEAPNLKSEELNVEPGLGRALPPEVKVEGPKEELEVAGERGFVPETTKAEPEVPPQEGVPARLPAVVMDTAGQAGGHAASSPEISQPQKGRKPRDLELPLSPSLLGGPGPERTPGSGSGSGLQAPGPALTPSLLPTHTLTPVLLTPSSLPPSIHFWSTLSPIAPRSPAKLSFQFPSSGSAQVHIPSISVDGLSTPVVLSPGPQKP
Put shortly: as §1

A further test concerns the target T7, ERG (Homo sapiens, UniProt P11308 1-479).
T7 sequence: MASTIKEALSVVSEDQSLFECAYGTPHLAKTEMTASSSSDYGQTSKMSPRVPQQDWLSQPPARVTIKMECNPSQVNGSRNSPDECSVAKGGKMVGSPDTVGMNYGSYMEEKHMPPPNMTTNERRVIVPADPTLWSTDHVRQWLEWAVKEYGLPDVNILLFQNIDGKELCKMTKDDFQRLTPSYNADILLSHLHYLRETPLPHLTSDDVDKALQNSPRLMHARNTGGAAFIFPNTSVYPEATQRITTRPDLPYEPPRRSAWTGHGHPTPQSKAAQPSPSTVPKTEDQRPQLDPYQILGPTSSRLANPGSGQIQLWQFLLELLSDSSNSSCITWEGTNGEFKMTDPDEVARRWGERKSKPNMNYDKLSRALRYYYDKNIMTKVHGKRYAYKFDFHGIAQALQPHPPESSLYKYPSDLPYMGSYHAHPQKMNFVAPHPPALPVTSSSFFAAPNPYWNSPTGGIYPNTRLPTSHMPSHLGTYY
Summed up: as §1

The next test addresses T8, EHF (Homo sapiens, UniProt Q9NZC4 1-300).
T8 sequence: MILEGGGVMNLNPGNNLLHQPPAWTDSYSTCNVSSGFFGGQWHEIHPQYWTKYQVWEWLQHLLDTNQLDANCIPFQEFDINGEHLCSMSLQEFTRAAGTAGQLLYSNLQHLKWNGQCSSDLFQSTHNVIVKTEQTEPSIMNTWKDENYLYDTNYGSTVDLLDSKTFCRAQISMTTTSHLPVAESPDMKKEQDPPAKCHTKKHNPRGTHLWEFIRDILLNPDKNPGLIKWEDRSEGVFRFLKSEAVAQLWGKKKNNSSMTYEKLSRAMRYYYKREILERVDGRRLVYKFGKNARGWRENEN
Put shortly: as §1

The target of a further test is ETV1 (Homo sapiens, UniProt P50549 1-477). Put shortly: as §1
ETV1, sequence (P50549 whole entry): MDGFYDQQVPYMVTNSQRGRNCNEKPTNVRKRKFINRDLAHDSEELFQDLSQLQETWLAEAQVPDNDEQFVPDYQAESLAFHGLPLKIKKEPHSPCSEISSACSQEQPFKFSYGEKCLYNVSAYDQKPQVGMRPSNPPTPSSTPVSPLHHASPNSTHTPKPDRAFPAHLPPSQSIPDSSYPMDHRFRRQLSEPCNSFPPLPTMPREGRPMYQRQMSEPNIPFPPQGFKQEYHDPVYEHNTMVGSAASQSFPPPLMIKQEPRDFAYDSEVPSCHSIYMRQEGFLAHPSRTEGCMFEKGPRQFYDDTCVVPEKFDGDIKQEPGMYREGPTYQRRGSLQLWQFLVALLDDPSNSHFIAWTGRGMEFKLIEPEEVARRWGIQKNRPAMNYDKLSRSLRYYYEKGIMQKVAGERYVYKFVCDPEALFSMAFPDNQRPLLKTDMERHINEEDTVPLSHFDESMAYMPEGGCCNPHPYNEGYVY
The next test has as its target T9, ETV3L (Homo sapiens, UniProt Q6ZN32 1-361).
T9 sequence: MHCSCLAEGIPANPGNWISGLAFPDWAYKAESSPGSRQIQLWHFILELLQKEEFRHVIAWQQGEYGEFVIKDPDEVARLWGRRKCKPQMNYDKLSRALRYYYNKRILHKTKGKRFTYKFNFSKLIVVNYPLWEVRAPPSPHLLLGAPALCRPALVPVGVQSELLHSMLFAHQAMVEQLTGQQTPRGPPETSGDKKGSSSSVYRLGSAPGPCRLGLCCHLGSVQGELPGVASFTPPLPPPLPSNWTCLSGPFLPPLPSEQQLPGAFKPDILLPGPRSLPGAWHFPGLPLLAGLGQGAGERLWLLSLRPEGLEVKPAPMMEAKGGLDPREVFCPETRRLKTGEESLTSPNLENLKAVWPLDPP
Summed up: as §1

The target of another test is T10, SPDEF (Homo sapiens, UniProt O95238 1-335).
T10 sequence: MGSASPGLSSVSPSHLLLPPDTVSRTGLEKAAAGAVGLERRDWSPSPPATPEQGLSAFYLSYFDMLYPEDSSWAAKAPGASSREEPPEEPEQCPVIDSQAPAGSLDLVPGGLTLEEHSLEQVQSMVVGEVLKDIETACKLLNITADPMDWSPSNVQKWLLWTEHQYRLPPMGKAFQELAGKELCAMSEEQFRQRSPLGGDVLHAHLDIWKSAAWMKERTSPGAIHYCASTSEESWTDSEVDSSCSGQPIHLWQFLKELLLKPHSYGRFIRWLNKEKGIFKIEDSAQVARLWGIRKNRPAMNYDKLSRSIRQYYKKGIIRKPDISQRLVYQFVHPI
Put shortly:
as §1

The next test deals with T11, ETV7 (Homo sapiens, UniProt Q9Y603 1-341).
T11 sequence: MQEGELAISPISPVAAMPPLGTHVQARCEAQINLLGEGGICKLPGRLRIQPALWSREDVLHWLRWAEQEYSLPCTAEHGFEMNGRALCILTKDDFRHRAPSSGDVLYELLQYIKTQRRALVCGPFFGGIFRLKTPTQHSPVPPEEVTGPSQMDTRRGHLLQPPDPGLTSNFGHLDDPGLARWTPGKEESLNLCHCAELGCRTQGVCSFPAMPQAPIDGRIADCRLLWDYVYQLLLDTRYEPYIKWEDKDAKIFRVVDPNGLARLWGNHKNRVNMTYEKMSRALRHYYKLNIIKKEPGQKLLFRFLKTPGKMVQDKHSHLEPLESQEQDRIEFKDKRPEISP
Summed up:
as §1

In the next test the target is T12, ETV3 (Homo sapiens, UniProt P41162-2 1-143).
T12 sequence: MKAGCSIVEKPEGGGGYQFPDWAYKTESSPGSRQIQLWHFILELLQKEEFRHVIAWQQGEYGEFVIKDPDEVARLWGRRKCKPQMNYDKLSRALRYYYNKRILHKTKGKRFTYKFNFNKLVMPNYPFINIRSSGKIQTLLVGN
Put shortly: as §1

SPIB, sequence (Q01892 whole entry): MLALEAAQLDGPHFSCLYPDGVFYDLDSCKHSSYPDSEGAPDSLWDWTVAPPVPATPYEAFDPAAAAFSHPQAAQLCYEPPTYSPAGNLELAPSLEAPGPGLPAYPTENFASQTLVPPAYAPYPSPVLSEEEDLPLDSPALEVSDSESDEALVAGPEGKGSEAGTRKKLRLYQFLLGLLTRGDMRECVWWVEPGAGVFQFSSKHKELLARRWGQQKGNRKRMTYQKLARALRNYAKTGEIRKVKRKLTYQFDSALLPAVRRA
ELF4, sequence (Q99607 whole entry): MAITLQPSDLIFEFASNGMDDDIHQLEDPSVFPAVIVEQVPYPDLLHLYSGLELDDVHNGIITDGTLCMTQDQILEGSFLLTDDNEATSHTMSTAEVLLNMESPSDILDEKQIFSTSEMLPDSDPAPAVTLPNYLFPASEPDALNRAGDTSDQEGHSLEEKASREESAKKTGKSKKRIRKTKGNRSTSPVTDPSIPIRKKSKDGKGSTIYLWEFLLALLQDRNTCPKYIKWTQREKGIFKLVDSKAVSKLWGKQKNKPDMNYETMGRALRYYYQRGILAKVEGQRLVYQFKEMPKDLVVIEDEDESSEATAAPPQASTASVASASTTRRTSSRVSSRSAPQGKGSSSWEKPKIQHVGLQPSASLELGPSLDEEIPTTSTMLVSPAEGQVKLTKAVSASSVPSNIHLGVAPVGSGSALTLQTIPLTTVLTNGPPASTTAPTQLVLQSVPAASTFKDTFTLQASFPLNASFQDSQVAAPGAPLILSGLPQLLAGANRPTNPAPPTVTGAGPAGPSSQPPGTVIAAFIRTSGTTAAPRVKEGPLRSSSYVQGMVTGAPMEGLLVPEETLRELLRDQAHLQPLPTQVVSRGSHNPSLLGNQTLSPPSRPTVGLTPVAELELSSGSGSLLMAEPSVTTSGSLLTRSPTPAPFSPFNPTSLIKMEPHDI

For the sequence GTTAGC, the binding signal was 1.01 fold enrichment (6-mer frequency, TF over GST control) with SPI1; 1 fold enrichment (6-mer frequency, TF over GST control) in the test with SPIB; 1 fold enrichment (6-mer frequency, TF over GST control) in the test with FEV; 1.06 fold enrichment (6-mer frequency, TF over GST control) with ELF4; 1.17 fold enrichment (6-mer frequency, TF over GST control) with ETV2; 1.02 fold enrichment (6-mer frequency, TF over GST control) with ERF. The binding signal in the test with ETS2 was 1.01 fold enrichment (6-mer frequency, TF over GST control).

Take ATAGTG: the binding signal in the test with ELK4 is 1.06 fold enrichment (6-mer frequency, TF over GST control).

As for GCAGGT, the binding signal with ELK4 was 1.01 fold enrichment (6-mer frequency, TF over GST control).

ACACCG: the binding signal with ELK1 was 1.05 fold enrichment (6-mer frequency, TF over GST control); with ERG, 1.13 fold enrichment (6-mer frequency, TF over GST control); with EHF it was 1.03 fold enrichment (6-mer frequency, TF over GST control); with SPIB, 1.06 fold enrichment (6-mer frequency, TF over GST control); in the test with FEV, 1.26 fold enrichment (6-mer frequency, TF over GST control); with ELF4, 1.11 fold enrichment (6-mer frequency, TF over GST control). Also, the binding signal was 1.03 fold enrichment (6-mer frequency, TF over GST control) in the test with ELK4; 1.03 fold enrichment (6-mer frequency, TF over GST control) in the test with ETV2; 1.09 fold enrichment (6-mer frequency, TF over GST control) in the test with ETV1; 1 fold enrichment (6-mer frequency, TF over GST control) with ERF; 1.04 fold enrichment (6-mer frequency, TF over GST control) in the test with ETV3L; 1.07 fold enrichment (6-mer frequency, TF over GST control) in the test with ETS2. Further, the binding signal was 1.09 fold enrichment (6-mer frequency, TF over GST control) with SPDEF; 1.01 fold enrichment (6-mer frequency, TF over GST control) in the test with ETV7; 1.03 fold enrichment (6-mer frequency, TF over GST control) with ETV3.
